ChEMBL document CHEMBL4513149, “CO-ADD screening of MMV (CH) - MMV compounds” (2021)
Measured potencies and affinities stand elsewhere.

Key:
[1] = system: Klebsiella pneumoniae; details: Concentration 20 uM; ASSAY_TEST Inhibition of Bacterial Growth; detection method Absorption (OD600); MEDIA CAMHB; plate type 384well; NBS; CORNING #3640; time 18 hr
[2] = system: Candida albicans; details: 20 µM
[3] = system: Cryptococcus neoformans; details: Concentration 20 uM; ASSAY_TEST Inhibition of Fungal Growth; detection method Resazurin; Absorption (OD600-OD570); plate type 384well; NBS; CORNING #3640

Structure (SMILES)	Inhibition [1] [%]	Inhibition [2] [%]	Inhibition [3] [%]
COc1cc(Br)cc2cc(C(=O)Nc3cccc(C(F)(F)F)c3)c(=O)oc12	7.93	3.09	-6.76
Cc1ncc(-c2ccnc(Nc3ccc(S(C)(=O)=O)cc3)n2)n1C(C)C [AZD-5438]	16.86	6.64	-6.72
CCOC(=O)c1cc(-c2csc(Nc3c(C)cc(C)cc3C)n2)on1	16.59	2.27	-12.46
CC1(C)Cc2c(c(N3CCOCC3)nc3snc(Br)c23)CO1	3.58	13.1	-2.44
COc1ccc(-c2cc(NC(=O)c3ccc(F)cc3Cl)ccc2OC)cc1	14.44	5.2	8.48
CC(C)c1ncc(-c2ccncc2)c([C@H]2CC[C@H](CNC(=O)c3cccnc3)CC2)n1	18.24	1.5	-3.68
Cc1noc(C)c1COc1cccc(C(=O)N=c2[nH]cccc2C)c1	14.67	1.92	-9.25
O=C(Nc1ccccc1-c1nc2c(C(=O)O)cccc2o1)c1ccccc1	1.94	5.59	-2.58
COc1cc(C2=NCCN2)ccc1-c1cn(-c2cccc(C3=NCCN3)c2)nn1	15.15	2.69	3.58
CC(C)n1nc(-c2cc3c(Cl)cccc3[nH]2)c2c(N)ncnc21	6.59	5.11	-4.09
O=C(C1CCN(c2cc(-n3cccc3)ncn2)CC1)N1CCc2ccccc2C1	-8.74	10	3.06
C[C@H](C(N)=O)N1CCCC[C@@H]1c1ccc(OCc2cccc(F)c2)cc1	9.46	2.97	-6.98
COc1ccc(C(=N)N)cc1-c1cn(-c2ccc(C(=N)N)cc2)nn1.Cl.Cl	8.73	3.44	4.63
O=C(c1ccc(F)cc1)N(CCNc1ccccc1)c1ccccc1	12.15	5.49	-9.35
CC[C@H](CO)NCCN[C@H](CC)CO.Cl.Cl	9.73	3.25	1.15
Cc1cccc(NC(=O)c2cc(S(=O)(=O)N(C)c3ccc(F)cc3)ccc2Cl)n1	14.02	9.46	-4.89
CNC(=O)CNc1nc(-c2ccccn2)nc2scc(-c3ccccc3)c12	15.46	0.88	-5.07
Clc1cccc(CO[C@H]2CCc3ccccc3[C@@H]2n2ccnn2)c1	8.29	10.9	-3.55
Cc1ccc2[nH]c(C3CCCNC3)c(-c3ccncc3)c2c1.Cl.Cl (centres undefined)	-25.08	4.63	1.08
CN(C)CCNC(=O)N1CCCN(c2ncnc3cc(-c4ccccc4)sc23)CC1	15.92	2.85	-8.19
Cc1nn(C)cc1C(C)Nc1nncc(-c2ccc(C(F)(F)F)cc2)n1 (centres undefined)	3.18	3.9	-5.79
Cc1cc(C)nc(-n2nc(C)cc2Nc2ccccc2)n1	15.33	11.7	39.43
CC1=NN(c2nc3ccccc3s2)C(=O)C1Cc1cccc2ccccc12 (centres undefined)	10.99	19.6	-5.86
